PubChem BioAssay AID720690 (Broad Institute, 2013)
Entries with a potency or affinity are not part of this list. Calls of active or inactive are those of the source.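 How the source made its calls: active means every repeat run showing a signal drop whose fitted half-maximal concentration is at most twice the top tested concentration; inconclusive means repeat runs disagree, or flat partial drop, or poor fit; inactive means the rest.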

Test: general mammalian cell viability loss – activator set, cherry-pick, cytotoxicity control for miR-122 modulator project, dose response (AID 720690)
Settings: HEK293T viability, CellTiter-Glo luminescence, 48 h; series mostly up to 26 µM

Row | SMILES | outcome
1 | CCCNC(=O)C[C@H]1CC[C@@H]2[C@H](COc3ccc(NS(=O)(=O)c4ccccc4C)cc3C(=O)N2C)O1 | inactive
2 | COc1ccc(NC(=O)COC(=O)CCCc2c[nH]c3ccccc23)cc1 | inactive
3 | C/C=C/c1ccc2c(c1)O[C@H](CN(C)C(=O)NCCC)[C@H](C)CN([C@@H](C)CO)S2(=O)=O | inactive
4 | C[C@@H]1CN([C@@H](C)CO)S(=O)(=O)c2ccc(C#CC3CC3)cc2O[C@@H]1CN(C)C(=O)c1cccc(F)c1 | inactive
5 | O=C(CNCCC1=CCCCC1)Nc1ccccc1N1CCCCCC1 | inactive
6 | O=C(CC(F)(F)F)N1C[C@H]2[C@@H](c3ccccc31)[C@H](CO)N2C(=O)Cc1cccnc1 | inactive
7 | COc1ccc(CNCCC(c2ccc(OC)cc2)c2ccccc2OC)cc1 (centres undefined) | inactive
8 | COCCNC(=O)C[C@@H]1CC[C@@H]2[C@H](COc3ccc(NS(=O)(=O)c4ccc(Cl)cc4)cc3C(=O)N2C)O1 | inactive
9 | CCNC(=O)C[C@H]1CC[C@H]2[C@@H](COc3ccc(NS(C)(=O)=O)cc3C(=O)N2C)O1 | inactive
10 | CCCCNC(=O)Nc1nnc(-c2ccc(OCC)cc2)o1 | inactive
11 | C[C@@H]1CN([C@@H](C)CO)S(=O)(=O)c2ccc(/C=C/c3ccccc3)cc2O[C@@H]1CN(C)C(=O)NC1CCCCC1 | inactive
12 | CO[C@@H]1CN(C)C(=O)c2ccc(NS(=O)(=O)c3cccc(F)c3)cc2OC[C@@H](C)NC[C@H]1C | inactive
13 | CCCNC(=O)N1[C@@H]2CN(C(=O)c3ccccc3)c3ccccc3[C@@H]2[C@@H]1CO | inactive
14 | CN1C(=O)c2cc(NS(=O)(=O)c3cccc(F)c3)ccc2OC[C@@H]2O[C@@H](CC(=O)O)CC[C@@H]21 | inactive
